Source: PubChem BioAssay
The sample as a whole holds a higher share of hits than the screen did.
Pf apPOL block – Pf-apPOL DNA polymerase inhibition | Recombinant Pf-apPOL, molecular beacon fluorescence, 1.5 h | actives 0.25% (n = 210,000) | inhibition, % at 10 µM
mHTT-CaM PPI inh – inhibitors of human mutant huntingtin-calmodulin interaction; AlphaScreen His-mHTT/GST-CaM binding, luminescence; inhibition, % at 15 µM; actives 3.6% (n = 190,000);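 note: 0% = both proteins with DMSO and 100% = one protein alone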
* marks the source's active call; other numbers are inactive results; nt = not tested or not shown; ! = repeats disagree. Cut-off read from the data, not from the text of the source: active = inhibition above about 50%; inactive = the rest.

SMILES | Pf apPOL block | mHTT-CaM PPI inh
Cc1cc(C)cc(C(=O)N2CCC(c3ccn4ncc(C(=O)N5CCCCC5)c4c3)CC2)c1 | -1.6 | 6.4
O=C(Nc1ccccc1)c1nc[nH]c1C(=O)Nc1ccccc1 | -7.8 | -6.9
CC(Oc1ccccc1)C(=O)N[C@@H]1C(=O)N2[C@@H]1SC(C)(C)[C@@H]2C(=O)OCc1ccccc1 (some centres undefined) | -6.6 | 35.5
COc1cccc(N2C(=O)NC3CC2(C)Oc2ccc(Cl)cc23)c1 (centres undefined) | 15.1 | 31.0
O=C1NC(=O)N(c2ccccc2)C1C=Nc1ccc([N+](=O)[O-])cc1 (centres undefined) | -1.5 | 6.0
Cc1[nH]nc(CCc2ccccc2)c1NC(=O)C1CCCCC1 | 5.8 | -4.3
Brc1ccc2c(c1)C1C=CCC1C(c1ccncc1)N2 (centres undefined) | -6.7 | 95.0*
CCc1ccccc1N=c1oc2c(C)ncc(CO)c2cc1C(=O)Nc1ccc(C)cc1 | -1.2 | 7.0
CCc1ccc(NC(=O)CCCn2nc(C)c([N+](=O)[O-])c2C)cc1 | -7.8 | 7.0
COc1ccc(S(=O)(=O)N=C2C=C(C(C)C)C(=O)C=C2C)cc1 | 5.3 | -2.0
COCCNC(=O)Cc1ccc(NS(=O)(=O)c2ccccc2Cl)cc1 | -5.7 | -11.0
COc1cc(Br)cc(/C=C/c2ccc3cccc(O)c3n2)c1O | -8.1 | 35.6
CCn1c(C2CCN(S(=O)(=O)c3ccc(F)cc3)C2)nc2cccnc21 (centres undefined) | -5.9 | -1.1
CCOc1cc(C=C(C#N)c2ccc([N+](=O)[O-])cc2)cc(Br)c1O | 2.7 | 7.1
COCCn1cc2c3c(cccc31)CN(C(=O)c1ccc(OC)cc1C)CC2 | -3.3 | 51.4*
COc1ccc(C=C2Oc3cc(OCC(=O)c4ccc(OC)cc4)ccc3C2=O)cc1 | -3.4 | -1.1
CSc1cccc(NC(=O)N2CCC3(CC2)Nc2cc(F)ccc2-n2cccc23)c1 | -1.6 | 25.1
CC(C)(C)N=C1Nc2ccccc2NC12CCCN(C(=O)Cc1cccs1)C2 (centres undefined) | -0.4 | 64.5*
COc1ccc(C=C2Oc3cc(OCC(=O)O)ccc3C2=O)cc1 | 61.4* | 4.0
Cc1noc(C)c1S(=O)(=O)N1CCC(C(C)C(=O)NCCN2CCCC2)CC1 (centres undefined) | 1.2 | -3.0
COc1ccc(C2CC(c3cccc(F)c3)=NN2C(=O)CN2CCOCC2)cc1 (centres undefined) | -4.6 | 73.7*
COc1ccc(/C=c2\sc3n(c2=O)CN(c2cccc(C(F)(F)F)c2)CN=3)cc1 | -2.1 | 6.0
COc1cccc(N2C(=O)C(=Cc3ccc(O)c(O)c3)SC2=S)c1 | -59.9 | 98.2*
N#Cc1c(-c2ccc3c(c2)OCO3)nc(N2CCCCC2)[nH]c1=O | 4.7 | 62.0*
O=[N+]([O-])c1cc(N=Cc2ccc(Cl)cc2)ccc1Cl | -3.3 | 2.0
SMILES | Pf apPOL block | mHTT-CaM PPI inh
CCOc1ccc(S(=O)(=O)N=C2C=C(Nc3ccc(OC)cc3)C(=O)c3ccccc32)cc1 | -0.2 | 89.0*
N#CC1=C2N=C(N)c3c(sc4c3CCCCC4)N2C2=C(C(=O)CCC2)C1c1cccnc1 (centres undefined) | -5.6 | 61.0*
CCC(C)NC(=O)c1ccc2nc(-c3ccccc3)cn2c1 (centres undefined) | 1.5 | -14.4
COCCC1CCN(C(=O)Cc2cccc(OC)c2)CC1 | -3.5 | -6.2
C[C@@H]1CC=C[C@H]2[C@H]1C(=O)N(Cc1ccccc1)[C@H]2c1ccc(-c2ccoc2)cc1F | -7.0 | 60.0*
O=C1CCC(OCc2ccccc2)CCN1[C@H](CSc1ccccc1)Cc1ccccc1 (some centres undefined) | -3.6 | 52.8*
CNC(=O)N1CCc2[nH]cnc2C1c1ccccn1 (centres undefined) | -8.5 | 93.7*
COc1cc(NC(=O)Cn2cnc([N+](=O)[O-])n2)cc([N+](=O)[O-])c1 | 1.6 | 3.0
c1ccc(N2N=C3N(c4ccccc4)C2N3c2ccccc2)cc1 | nt | 77.0*
CC1C/C(=C\c2cccn2C)C(=O)/C(=C/c2cccn2C)C1 (centres undefined) | -0.6 | 99.0*
O=C(c1ccc(=O)[nH]c1)N(Cc1cccs1)C1(C(=O)NC2CCCCC2)CCCCC1 | -7.5 | 10.0
Cc1ccc2nc(SCc3nc4ccccc4[nH]3)[nH]c2c1 | -1.5 | 15.0
O=C(c1ccc2ncnc(N3CCCCC3)c2c1)N1CCCCC1 | -0.9 | -10.0
O=C(Cc1csc(NC(=O)c2cnccn2)n1)NCc1ccco1 | 4.1 | 38.2
CCCC(=O)NC(c1ccc(Cl)cc1Cl)c1ccc2cccnc2c1O (centres undefined) | -4.2 | 100.0*
Cc1c2cc(O)c(=O)cc-2oc2cc(O)c(O)cc12 | nt | 100.3*
Cc1cc(C(=O)NC2CCN(Cc3c(F)cccc3Cl)CC2)no1 | -3.9 | nt
CCOc1cc(C2Nc3ccccc3NC3=C2C(=O)CC(c2cccs2)C3)cc(Cl)c1O (centres undefined) | -12.4 | 28.0
O=C(NCc1ccccc1)c1cc(N2C(=O)C=CC2=O)ccc1Cl | -1.9 | 31.0
OCCn1c(-c2ccc(I)cc2)csc1=Nc1cccc(Cl)c1 | 4.0 | 80.0*
O=C(NCc1nc2ccccc2[nH]1)C1(c2cccs2)CCCC1 | -4.7 | -16.7
CC(C)NC(=O)c1ccn2c(-c3ccccc3Br)nnc2c1 | -1.9 | 2.8
